This note sets out measurements from PubChem BioAssay (NCI).

Some test systems named below: NCI-H23 lung; NCI-H226 lung; NCI-H322M lung; HOP-62 NSCLC; NCI-H460 lung; NCI-H522 lung; A549/ATCC NSCLC; 786-0 renal; COLO 205 colon; DU-145 prostate; K-562 leukemia; MALME-3M melanoma; MDA-MB-231 breast; RXF 393 renal; SF-268 CNS; SF-295 CNS; SF-539 CNS; UACC-257 melanoma; M14 melanoma.
What all share (experiment): NCI-60 one-dose screen, 48 h (100 = growth as untreated, 0 = no growth, -100 = all killed)
Common to all, as to settings: 10 µM unless noted

About 83,000 compounds went through this panel and 20% of them were active in at least one assay; those are over-represented in the sample as a whole.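 Interpretation: 100, growth as untreated; towards 0, rising growth inhibition; 0, no net growth; 0 to -100, cell death. Compounds scoring below 10 were considered active.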 A number with no mark means an inactive call. Activity calls are given as the source filed them.

For `COc1ccc(CC2c3cc(OC)c(OC)cc3CC[N+]2(C)CCC(=O)OCCCCCOC(=O)CC[N+]2(C)CCc3cc(OC)c(OC)cc3C2Cc2ccc(OC)c(OC)c2)cc1OC` (configuration not stated), the growth was 93.4% with NCI-H23 lung; 76.3% with NCI-H226 lung; 90.9% in the test on NCI-H322M lung; 100% with HOP-62 NSCLC; 100% with NCI-H460 lung; 86.1% in the test on NCI-H522 lung. The growth with A549/ATCC NSCLC is 101%; in the test on 786-0 renal it was 103%; in the test on COLO 205 colon, 112%; in the test on DU-145 prostate it was 99.8%; in the test with K-562 leukemia it was 111%; with MALME-3M melanoma, 99.6%. The growth in the test with MDA-MB-231 breast is 92.2%; in the test on RXF 393 renal it was 91.5%; in the test with SF-268 CNS, 87.6%; in the test with SF-295 CNS, 93.5%; in the test with SF-539 CNS it was 100%; in the test with UACC-257 melanoma it was 100%. In the test with M14 melanoma, the growth was 88.5%.
As to `CCOC(=O)c1cc(N)nc2ccccc12`, the growth is 99.2% in the test with NCI-H23 lung; 102% in the test with NCI-H226 lung; 156% in the test on NCI-H322M lung; 94.7% in the test on HOP-62 NSCLC; 96.3% with NCI-H460 lung; 101% with NCI-H522 lung. Moreover, the growth with A549/ATCC NSCLC was 122%; in the test on 786-0 renal it was 102%; with COLO 205 colon it was 112%; in the test on DU-145 prostate it was 104%; in the test on K-562 leukemia, 91.1%; in the test with MALME-3M melanoma, 139%. Besides, the growth in the test with MDA-MB-231 breast is 107%; in the test with RXF 393 renal, 109%; in the test on SF-268 CNS, 91.1%; in the test on SF-295 CNS, 100%; in the test with SF-539 CNS it was 97.8%; in the test on UACC-257 melanoma it was 115%. Further, in the test on M14 melanoma, the growth is 108%.
For `O=C(O)c1cc2cc(OCc3ccccc3)ccc2[nH]1`, the growth in the test with NCI-H23 lung is 103%; in the test on NCI-H226 lung, 107%; in the test on NCI-H322M lung it was 99%; with HOP-62 NSCLC it was 93.8%; in the test with NCI-H460 lung, 98.4%; with NCI-H522 lung, 90.3%. In addition, the growth in the test on A549/ATCC NSCLC was 90.9%; with 786-0 renal it was 115%; in the test on COLO 205 colon, 93.7%; in the test with DU-145 prostate, 114%; in the test with K-562 leukemia it was 112%; in the test on MALME-3M melanoma, -20.3% (active). Further, the growth with MDA-MB-231 breast is 99.1%; with RXF 393 renal, 111%; in the test with SF-268 CNS, 99.9%; in the test on SF-295 CNS, 108%; in the test on SF-539 CNS, 87.5%; in the test with UACC-257 melanoma, 48%. Besides, in the test with M14 melanoma, the growth is 106%.
As to `c1cc2c(cc1-c1cnc3nonc3n1)OCO2`, the growth in the test on NCI-H23 lung is 99.3%; in the test with NCI-H226 lung, 93.4%; in the test with NCI-H322M lung it was 103%; with HOP-62 NSCLC, 83.5%; in the test on NCI-H460 lung, 100%; in the test with NCI-H522 lung, 55.9%. Moreover, the growth in the test with A549/ATCC NSCLC is 97.4%; in the test with 786-0 renal, 109%; with COLO 205 colon it was 91.2%; with DU-145 prostate it was 103%; with K-562 leukemia it was 59.3%; in the test with MALME-3M melanoma it was 98.6%. The growth is 75.1% in the test on MDA-MB-231 breast; 122% with RXF 393 renal; 82.9% with SF-268 CNS; 101% in the test with SF-295 CNS; 73.2% in the test on SF-539 CNS; 93% in the test on UACC-257 melanoma. The growth in the test with M14 melanoma was 101%.
In the case of `CS(=O)(=O)c1ccc(C(=O)N2N=C(c3ccccc3)CC2c2ccc3c(c2)OCO3)cc1` (configuration not stated), the growth in the test on NCI-H23 lung was 101%; with NCI-H226 lung it was 88.7%; in the test with NCI-H322M lung, 99.6%; in the test on HOP-62 NSCLC it was 83.1%; with NCI-H460 lung, 98.5%; with NCI-H522 lung, 87.2%. Moreover, the growth in the test with A549/ATCC NSCLC was 80.2%; in the test on 786-0 renal, 90.8%; in the test with COLO 205 colon, 81.4%; in the test with DU-145 prostate it was 97.4%; with K-562 leukemia it was 59.9%; in the test with MALME-3M melanoma, 104%. The growth in the test on MDA-MB-231 breast is 96.2%; in the test on RXF 393 renal, 98.4%; with SF-268 CNS, 95.2%; with SF-295 CNS, 100%; with SF-539 CNS, 103%; with UACC-257 melanoma, 79.2%. Also, the growth in the test with M14 melanoma is 95.7%.
As to `COc1cc(CN2CCC(N3CCCC3=O)c3ccccc32)cc(OC)c1OC` (configuration not stated), the growth in the test on NCI-H23 lung was 63%; with NCI-H226 lung, 85.9%; with NCI-H322M lung, 87.9%; with HOP-62 NSCLC, 95.5%; in the test with NCI-H460 lung, 89.4%; with NCI-H522 lung, 55.3%. In addition, the growth in the test on A549/ATCC NSCLC is 80.7%; in the test with 786-0 renal, 80.4%; in the test on COLO 205 colon, 106%; with DU-145 prostate, 108%; in the test on K-562 leukemia it was 46%; with MALME-3M melanoma, 71.9%. In addition, the growth was 90.4% with MDA-MB-231 breast; 112% in the test with RXF 393 renal; 91.6% with SF-268 CNS; 79.3% with SF-295 CNS; 93.7% in the test with SF-539 CNS; 72.2% with UACC-257 melanoma. The growth with M14 melanoma was 92.9%.
Regarding `CCOC(=O)C#Cc1c(C(=O)OCC)nnn1[C@@H]1O[C@H](COC(C)=O)[C@@H](OC(C)=O)[C@H]1OC(C)=O`, the growth was 93.4% in the test with NCI-H23 lung; 92.2% with NCI-H226 lung; 101% in the test on NCI-H322M lung; 109% in the test on HOP-62 NSCLC; 108% in the test with NCI-H460 lung; 50% in the test on NCI-H522 lung. Besides, the growth in the test on A549/ATCC NSCLC is 78.3%; in the test with 786-0 renal it was 102%; in the test on COLO 205 colon it was 45.6%; in the test with DU-145 prostate, 100%; in the test with K-562 leukemia, 28.5%; in the test on MALME-3M melanoma it was 101%. The growth in the test on MDA-MB-231 breast was 107%; in the test on RXF 393 renal, 70.2%; in the test on SF-268 CNS it was 97.8%; in the test with SF-295 CNS, 103%; in the test on SF-539 CNS it was 101%; in the test on UACC-257 melanoma, 64.3%. Moreover, the growth in the test on M14 melanoma was 92.1%.
Take `CCOC(=O)Cc1cc(Br)c(OCc2ccccc2)c(Br)c1`: the growth with NCI-H23 lung is 94.1%; with NCI-H226 lung, 88.4%; in the test on NCI-H322M lung it was 102%; in the test with HOP-62 NSCLC it was 96.4%; with NCI-H460 lung it was 114%; in the test on NCI-H522 lung it was 80.3%. Moreover, the growth in the test on A549/ATCC NSCLC was 104%; in the test with 786-0 renal, 92.8%; in the test with COLO 205 colon, 127%; in the test with DU-145 prostate it was 115%; in the test on K-562 leukemia, 86%; in the test on MALME-3M melanoma it was 106%. Moreover, the growth in the test with MDA-MB-231 breast was 89.1%; in the test on RXF 393 renal, 96.4%; with SF-268 CNS, 106%; in the test on SF-295 CNS it was 92.3%; with SF-539 CNS it was 106%; in the test on UACC-257 melanoma, 99.6%. Besides, in the test with M14 melanoma, the growth is 99.6%.
